Measurements taken from PubChem BioAssay.
The source made the active and inactive calls. Unless noted, how the calls were made is not given here.

Legend:
[1] = HepG2 liver cancer cell viability effects, profiling panel, resazurin fluorescence, 24 h, PK04 Diversity Set (AID 1172); settings: higher = more signal; further: test concentration not given here
[2] = basal S. cerevisiae growth modulation, no modifier, primary screen, OD600, strain BY4716, 24 h, basal condition (AID 1173); settings: OD600, 24 h, higher = more signal, called active from +8 up or from −8 down
[3] = MM1S myeloma cell viability, profiling panel, resazurin fluorescence, basal, 24 h, PK04 Diversity Set (AID 1174); settings: higher = more signal, called active from +8 up or from −8 down;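 further: MM1S multiple myeloma cell line; test concentration not given here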
[4] = target: Dihydroorotate dehydrogenase (quinone), mitochondrial (Plasmodium falciparum (isolate 3D7)) (UniProt Q08210); experiment: PfDHODH enzyme inhibitors, primary screen, biochemical, C-terminal His tag, absorbance 600 nm (AID 1175); settings: DCIP absorbance 600 nm, higher = more signal, called active from +8 up or from −8 down;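 further: recombinant parasite enzyme with a five histidine tag at its C terminus; test concentration not given here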
[5] = P. aeruginosa biofilm formation inhibitors, primary screen, strain PAO1, LB-PBS medium, absorbance 600 nm (AID 1176); further: test concentration not given here; settings: P. aeruginosa PAO1 growth/biofilm, A600, 12 h; higher = more signal
[6] = S. cerevisiae RM11-1a growth modifiers, primary screen, strain RM11-1a, OD600, basal, 24 h (AID 1177); settings: OD600, 24 h, higher = more signal, called active from +8 up or from −8 down;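 further: cultures grown under basal conditions with no added stressor; test concentration not given here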
[7] = E. coli acrAB mutant growth effects, primary screen, E. coli filamentation inducers, strain DRC39, OD650, 24 h (AID 1178); settings: higher = more signal, called active from +8 up or from −8 down;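 further: growth measured as culture turbidity by optical density at 650 nm; test concentration not given here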
[8] = E. coli acrAB mutant growth effects, primary screen, E. coli filamentation inducers, strain DRC39, OD650, 48 h (AID 1179);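 further: screen aims at cell division blockers that make cells filament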; settings: E. coli DRC39 delta-acrAB growth, higher = more signal, called active from +8 up or from −8 down
[9] = RPMI8226 myeloma cell viability, profiling panel, resazurin fluorescence, basal, 24 h, PK04 Diversity Set (AID 1180); settings: higher = more signal;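 further: RPMI8826 multiple myeloma cell line at 5000 cells per well; test concentration not given here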
[10] = target: E3 ubiquitin-protein ligase XIAP (Homo sapiens) (UniProt P98170); experiment: XIAP binders, primary screen, biophysical, small-molecule microarray, fluorescence 635 nm (AID 1181); settings: small-molecule microarray binding, higher = more signal;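 further: score merges 667 nm emission and signal to noise over triplicate slides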
E3 ubiquitin-protein ligase XIAP (Homo sapiens), sequence (P98170 whole entry, looked up): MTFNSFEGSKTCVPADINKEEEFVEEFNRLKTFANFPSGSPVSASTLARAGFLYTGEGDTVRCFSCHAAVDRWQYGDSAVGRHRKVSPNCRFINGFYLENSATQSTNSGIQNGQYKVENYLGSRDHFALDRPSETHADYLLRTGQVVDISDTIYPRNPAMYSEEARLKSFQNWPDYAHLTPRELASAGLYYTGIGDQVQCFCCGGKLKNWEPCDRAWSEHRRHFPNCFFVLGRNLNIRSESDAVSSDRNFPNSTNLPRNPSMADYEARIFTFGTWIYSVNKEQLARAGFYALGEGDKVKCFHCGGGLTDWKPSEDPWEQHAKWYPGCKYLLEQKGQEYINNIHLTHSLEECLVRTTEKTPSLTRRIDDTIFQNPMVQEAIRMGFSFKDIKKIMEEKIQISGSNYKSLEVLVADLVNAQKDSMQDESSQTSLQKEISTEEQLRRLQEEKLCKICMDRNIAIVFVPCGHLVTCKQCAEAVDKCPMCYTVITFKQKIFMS

Dihydroorotate dehydrogenase (quinone), mitochondrial (Plasmodium falciparum (isolate 3D7)), sequence (Q08210 whole entry, looked up): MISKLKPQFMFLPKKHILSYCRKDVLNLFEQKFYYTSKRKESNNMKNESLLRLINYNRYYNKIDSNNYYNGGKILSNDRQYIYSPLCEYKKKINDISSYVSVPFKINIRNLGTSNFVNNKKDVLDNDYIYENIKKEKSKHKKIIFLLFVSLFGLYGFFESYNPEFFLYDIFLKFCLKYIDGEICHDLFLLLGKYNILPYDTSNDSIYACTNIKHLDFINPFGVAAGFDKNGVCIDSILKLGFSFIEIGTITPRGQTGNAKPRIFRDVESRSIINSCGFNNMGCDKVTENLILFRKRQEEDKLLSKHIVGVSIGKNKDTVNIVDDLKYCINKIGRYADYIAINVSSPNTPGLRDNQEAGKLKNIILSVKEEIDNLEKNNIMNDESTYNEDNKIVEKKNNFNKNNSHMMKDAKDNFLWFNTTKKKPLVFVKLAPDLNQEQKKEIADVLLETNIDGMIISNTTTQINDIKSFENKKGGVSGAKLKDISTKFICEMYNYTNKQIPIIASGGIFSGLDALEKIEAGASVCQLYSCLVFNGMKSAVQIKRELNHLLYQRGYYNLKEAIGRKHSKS

SMILES	z-score [1]	z-score [2]	z-score [3]	composite z-score [4]	z-score [5]	z-score [6]	z-score [7]	z-score [8]	z-score [9]	composite z-score [10]
CC(=O)OC[C@H]1O[C@@H](ON=C(C)CCN2CCc3nc(-c4ccccc4)c(-c4ccccc4)cc3C2)[C@H](OC(C)=O)[C@@H](OC(C)=O)[C@@H]1OC(C)=O	-0.182	-0.909 (inactive)	-0.653 (inactive)	-0.24 (inactive)	0.0039 (inactive)	-0.127 (inactive)	-1.11 (inactive)	-2.14 (inactive)	-0.323	0.0819
CCOc1ccc(N2C(=O)/C(=C/C=C/c3ccccc3OC)S(=O)(=O)C2c2cccc([N+](=O)[O-])c2)cc1 (stereo not given)	1.28	-1.52 (inactive)	-2.33 (inactive)	-1.74 (inactive)	1.07 (inactive)	-1.44 (inactive)	0.777 (inactive)	0.765 (inactive)	-0.548	0.0264
O=C1[C@H]2[C@H]3[C@H](O)[C@H](O)CC(=NO[C@@H]4O[C@H](CO)[C@@H](O)[C@H](O)[C@H]4O)[C@H]3CC[C@H]2C(=O)N1C1CCCCC1	0.241	0.205 (inactive)	-0.655 (inactive)	0.26 (inactive)	-0.613 (inactive)	-0.629 (inactive)	0.411 (inactive)	0.232 (inactive)	-0.815	0.155
CCCNC(=O)[C@@H]1c2ccccc2C(=O)N(c2ccc(C)cn2)[C@H]1c1ccc(CO)cc1	0.306	0.325 (inactive)	-0.472 (inactive)	-0.165 (inactive)	0.388 (inactive)	-0.826 (inactive)	0.232 (inactive)	0.0239 (inactive)	-0.682	-0.165
COc1ccc(O[C@@H]2[C@H](O)CO[C@H]2C=CC#Cc2ccccc2)cc1	0.0873	-0.274 (inactive)	-0.107 (inactive)	0.18 (inactive)	0.578 (inactive)	0.905 (inactive)	-0.01 (inactive)	-0.812 (inactive)	0.268	0.116
O=C1[C@H]2[C@H]3[C@H](O)[C@H](O)CC(=NO[C@@H]4O[C@H](CO)[C@@H](O)[C@H](O)[C@H]4O)[C@@H]3CC[C@H]2C(=O)N1Cc1ccccc1	1.04	-0.391 (inactive)	0.0897 (inactive)	0.261 (inactive)	0.565 (inactive)	-0.497 (inactive)	0.405 (inactive)	1.21 (inactive)	-0.145	0.0689
CCOC(=O)[C@H](Cc1ccccc1)NC(=O)CCC1CC(OC(=O)NCc2ccc3c(c2)OCO3)CC2(CCCC(COC(=O)NCc3cccc(C(F)(F)F)c3)O2)O1 (stereo not given in full)	-0.302	-1.17 (inactive)	1.12 (inactive)	-2.76 (inactive)	-0.813 (inactive)	0.234 (inactive)	-1.21 (inactive)	-0.793 (inactive)	0.352	0.309
CO[C@H]([C@@H](C)[C@H](OC)c1ccccc1)[C@H](C)[C@@H](OC)[C@H](C)C(C)=O	0.0132	-1.22 (inactive)	0.367 (inactive)	0.758 (inactive)	-0.373 (inactive)	0.135 (inactive)	-0.0566 (inactive)	-0.59 (inactive)	-0.0764	-0.21
CC(C)OC(=O)C=C1C[C@@H](c2ccc(C#N)cc2)O[C@@H](c2ccc(C#N)cc2)O1	-0.389	-0.709 (inactive)	-0.793 (inactive)	0.382 (inactive)	-0.281 (inactive)	0.146 (inactive)	-0.667 (inactive)	-0.182 (inactive)	-0.312	-0.0994
COCC(=C=CC[C@@H](O)c1ccccc1OCCO)CCO	0.721	-0.853 (inactive)	0.599 (inactive)	-1.59 (inactive)	0.0356 (inactive)	0.0502 (inactive)	1.63 (inactive)	1.16 (inactive)	1.42	0.326
C[C@@H]1C=CCC(=O)OC[C@H](C)C(=O)N2CCC[C@H]2C(=O)OC1	0.613	0.516 (inactive)	-0.0084 (inactive)	-0.697 (inactive)	-0.549 (inactive)	0.21 (inactive)	0.686 (inactive)	0.528 (inactive)	0.575	-0.0416
COCCCNC(=O)[C@@]1(Sc2ccc(C)cc2)CC(=O)N(Cc2ccccc2)[C@@H]1c1ccc(CO)cc1I	0.121	-3.62 (inactive)	-2.46 (inactive)	-0.666 (inactive)	-0.549 (inactive)	-1.02 (inactive)	0.283 (inactive)	0.264 (inactive)	-1.78	0.106
CC(C)[C@@H](OCc1ccccc1)[C@H](C)C=NOC[C@@H](C)[C@H](OCc1ccccc1)C(C)C	-0.914	0.425 (inactive)	-0.908 (inactive)	-0.213 (inactive)	-0.324 (inactive)	-0.089 (inactive)	0.705 (inactive)	1.09 (inactive)	-1.11	-0.345
CO[C@H]1COC(=O)[C@H](C)NC(=O)[C@@H](C)COC(=O)CC=C[C@@H]1C	-0.279	-0.518 (inactive)	0.0346 (inactive)	-0.0114 (inactive)	-0.443 (inactive)	-0.477 (inactive)	0.327 (inactive)	1.3 (inactive)	0.0991	0.0593
C#CCCCON=C1C[C@@H](O)[C@@H](O)[C@@H]2[C@@H]3C(=O)N(Cc4ccccc4)C(=O)[C@@H]3CC[C@H]12	1.02	-1.43 (inactive)	0.582 (inactive)	-0.794 (inactive)	0.495 (inactive)	-1.59 (inactive)	-0.039 (inactive)	-0.923 (inactive)	0.781	-0.256
C#C[C@@H](CC)O[Si](C#Cc1ccc(Oc2ccccc2)cc1)(C(C)C)C(C)C	-0.543	-0.87 (inactive)	-0.613 (inactive)	-0.661 (inactive)	0.833 (inactive)	0.898 (inactive)	-0.568 (inactive)	-0.416 (inactive)	-1.1	-0.0562
CO[C@@H]1COC(=O)CC=C[C@@H](C)[C@@H]2C=C[C@@H](O)[C@@H](COC(=O)CC=C[C@H]1C)O2	0.234	-1.29 (inactive)	0.604 (inactive)	-1.34 (inactive)	0.683 (inactive)	-2.03 (inactive)	-0.0072 (inactive)	-0.392 (inactive)	-0.501	0.0304
C[C@@H](c1ccccc1)N1C(=O)[C@H]2[C@H]3[C@H](O)C=CC(=O)[C@@H]3CC[C@H]2C1=O	-0.0507	-0.697 (inactive)	0.711 (inactive)	-0.366 (inactive)	-0.319 (inactive)	-0.701 (inactive)	0.0826 (inactive)	-0.286 (inactive)	0.982	0.126
CC(C)(C)OC(=O)CC[C@]1(C(=O)NCc2ccccc2)N=C(c2ccc(OCCCO)cc2)O[C@H]1c1ccccc1	0.461	0.69 (inactive)	-0.768 (inactive)	0.218 (inactive)	0.469 (inactive)	0.543 (inactive)	0.732 (inactive)	0.03 (inactive)	-0.135	-0.16
C[C@H](c1ccccc1)N1C(=O)[C@H]2[C@H]3[C@H](O)[C@H](O)CC(=O)[C@@H]3CC[C@H]2C1=O	-0.353	0.205 (inactive)	-0.486 (inactive)	-0.303 (inactive)	0.544 (inactive)	-0.897 (inactive)	-0.159 (inactive)	-0.0569 (inactive)	-0.523	-0.0826
CC(C)CN1CCc2nc(-c3ccccc3)c3c(c2CC1)CO[C@@H](C)C3	0.652	-0.368 (inactive)	0.389 (inactive)	0.496 (inactive)	-0.458 (inactive)	-0.284 (inactive)	-0.274 (inactive)	-0.328 (inactive)	0.711	-0.0964
C[C@H]1Cc2c(-c3ccccc3)nc3c(c2CO1)CN(CCOc1ccccc1)CC3	-0.33	-1.97 (inactive)	0.0723 (inactive)	-0.0439 (inactive)	1.17 (inactive)	0.671 (inactive)	1.67 (inactive)	-0.176 (inactive)	0.678	-0.0599
COC(=O)[C@H]1COC(c2ccc(OCCCO)cc2)=N1	-0.652	-0.928 (inactive)	0.107 (inactive)	0.335 (inactive)	0.149 (inactive)	-0.286 (inactive)	0.057 (inactive)	-0.645 (inactive)	0.492	-0.103
